Measured values taken from PubChem BioAssay (NCI).
Compounds without any hit were thinned out: in the full panel of roughly 79,000, 15% have a hit. Values without a mark were called inactive. Calls of active or inactive are those of the source. Cut-off read from the data, not from the text of the source: active = growth inhibition above about 70%; inactive = the rest.

How the values were obtained:
[1] = NCI Yeast Anticancer Drug Screen. Data for the rad50 strain (AID 155);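 note: 0% = growth of vehicle-only cultures of the same strain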; settings: S. cerevisiae rad50 strain growth inhibition; at 50.0 µM; active compounds read high
Method in brief: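 Inhibition values express reduced yeast growth in compound-treated cultures relative to vehicle-treated controls.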

[2] = NCI Yeast Anticancer Drug Screen. Data for the mec2-1 strain (AID 157); settings: S. cerevisiae mec2-1 strain, at 50.0 µM, active compounds read high
Method in brief: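 Readout is yeast growth inhibition, normalised to vehicle-treated controls, in the mec2-1 strain exposed to compound.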

[3] = NCI Yeast Anticancer Drug Screen. Data for the sgs1 mgt1 strain (AID 161);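 note: 0% = growth of cultures given vehicle only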; settings: S. cerevisiae sgs1 mgt1 strain, at 50.0 µM, active compounds read high
Method in brief: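 Compounds are added to genetically altered yeast, and growth is compared with cultures given vehicle alone to give percent inhibition.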

[4] = NCI Yeast Anticancer Drug Screen. Data for the cln2 rad14 strain (AID 165);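 note: 0% = growth equal to vehicle treated cultures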; settings: S. cerevisiae cln2 rad14 strain, at 50.0 µM, active compounds read high
Method in brief: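 Relative to vehicle controls, growth inhibition of compound-treated cln2 rad14 yeast was recorded.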

[5] = NCI Yeast Anticancer Drug Screen. Data for the bub3 strain (AID 167); settings: S. cerevisiae bub3 mutant strain, at 50.0 µM, active compounds read high
Method in brief: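 Steps: expose the mutant yeast strain to compound; grow alongside vehicle-treated cultures; measure growth; express inhibition against the vehicle cultures.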

[6] = NCI Yeast Anticancer Drug Screen. Data for the mlh1 rad18 strain (AID 175); settings: S. cerevisiae mlh1 rad18 strain growth inhibition; at 50.0 µM; active compounds read high
Method in brief: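 Test agents were incubated with a yeast strain of defined genotype (DNA damage repair defect). Inhibition of growth was derived by comparison with vehicle-exposed cultures.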

Structure (SMILES)	growth inhibition [1]	growth inhibition [2]	growth inhibition [3]	growth inhibition [4]	growth inhibition [5]	growth inhibition [6]
CCCCOc1ccc(Nc2c(C(=O)O)cnc3cc4c(cc23)OCO4)cc1	-11.1%	3.25%	-13.7%	5.4%	-4.85%	18.4%
CC(=O)Oc1ccc(C2c3cc(OC(C)=O)c(OC(C)=O)cc3CC3C(=O)OCC32)cc1OC(C)=O (stereo unspecified)	2.45%	-4.85%	2.6%	-36.3%	12.3%	1.1%
CC(C)NCC(O)COc1cccc2ccccc12 (stereo unspecified)	19.4%	-32.2%	31.1%	20.6%	14.9%	11.1%
CC1(CC2(c3ccccc3)NC(=O)NC2=O)NC(=O)NC1=O (stereo unspecified)	-0.55%	-19.6%	0.9%	10.6%	11.8%	5.65%
COC(=O)c1csnn1	1.2%	10.8%	12.7%	8.5%	4.3%	10.2%
CC(Br)C(=O)n1c2ccccc2c2ccccc21 (stereo unspecified)	21.6%	9.8%	19.8%	-13.8%	12.2%	8.1%
N#CC(C(=O)/C(=N\Nc1nc(=S)[nH]n1N)C(C#N)c1ccc(Cl)cc1)c1ccc(Cl)cc1 (stereo unspecified)	-13.3%	-10%	-28.6%	4.45%	-4.4%	-4.95%
COc1ccccc1N/C(=C\C(=O)C(=O)NC12CC3CC(CC(C3)C1)C2)c1ccccc1	11.4%	2.55%	8.65%	2.25%	3.75%	14.2%
Cc1nn(C(=O)c2ccncc2)c2c1C(c1cccc([N+](=O)[O-])c1)SC(N)=N2 (stereo unspecified)	-55.5%	-45.6%	-32.2%	2.1%	-10.6%	-28.2%
O=[N+]([O-])c1ccc(CCO)cc1	-4.15%	-26.1%	-6.85%	-15.4%	-10.5%	-4.6%
O=C(Cl)C(Cl)(c1ccccc1)c1ccccc1	2.15%	13.6%	4.15%	-6.9%	17.1%	3.75%
CC(C)c1ccccc1OC(=O)NC1CCCCC1	1.9%	20.7%	7.25%	0.15%	14.7%	3.95%
O=C(c1ccccc1)c1ccncc1	28.2%	-4.4%	-27.2%	-1%	-1.9%	-3.1%
O=C(NC(=Nc1ccccc1)SCSC(=Nc1ccccc1)NC(=O)c1ccco1)c1ccco1	-5.85%	-7.9%	-45.7%	12.7%	-4.7%	-12.4%
CC[C@@]12CCC(=S)N(CCSc3ccccc3)[C@@H]1c1c(n(S(=O)(=O)c3ccc(OC)cc3)c3ccccc13)CC2	-38%	-18.1%	0.3%	-15.9%	0.7%	-5.3%
COc1ccc(C(=O)/C=C/c2cccc3ccccc23)cc1	15.4%	25.7%	30.9%	-3.85%	33%	16.6%
CCc1ccccc1NC(=O)/C(CC(=O)c1c(C)n([O-])c2ccccc2[n+]1=O)=N\NS(=O)(=O)c1ccc(C)cc1	-18.8%	-8.25%	-12.3%	12.7%	7.25%	2.5%
CC(=O)Nc1cc(F)c2c(c1F)Cc1cc(F)ccc1-2	15.1%	21.9%	11.7%	-63.4%	5.15%	7.95%
N#C/C(=C\c1c[nH]c2ccccc12)C(=O)c1ccc(O)c(O)c1	-6.55%	0.25%	-20.6%	18.1%	2.95%	-6.95%
O=S1(=O)NC(=NC2CCCC2)c2ccccc21	0.7%	-12.4%	-3.55%	-35.8%	-7.75%	1.15%
c1cc(CSSCc2ccncc2)ccn1	-15%	3.15%	-19.1%	-13.2%	-27.6%	4.75%

Structure (SMILES)	growth inhibition [1]	growth inhibition [2]	growth inhibition [3]	growth inhibition [4]	growth inhibition [5]	growth inhibition [6]
CC(N)(CCSCP(=O)(O)O)C(=O)O (stereo unspecified)	-22.1%	-7.4%	-19.5%	-26.9%	-7.45%	-27.4%
OC(c1ccccc1)(c1ccccc1)C1CC1	6.2%	-6.9%	1.6%	7%	-19.2%	10.9%
CC1=CC(O)C(Br)C(C)(C)C12CCC(C)(Cl)C(Br)C2 (stereo unspecified)	90.1% (active)	91% (active)	89.8% (active)	81.8% (active)	89.9% (active)	89.3% (active)
Cc1ccccc1N=C(N)Nc1ccccc1	5.5%	-4.85%	-3.9%	-43.3%	-10.6%	-6.7%
CC1=C2C(=O)O[C@@H](c3ccoc3)[C@]2(C)CCC1	15.3%	-6.8%	14.1%	-8.9%	0.35%	16.6%
O=C(COc1ccc(Cl)cc1)Oc1c(Cl)cc(Cl)cc1Cl	96.4% (active)	97.8% (active)	98.7% (active)	96.8% (active)	98.2% (active)	98% (active)
O=[N+]([O-])c1ccc(-c2cc3ccccn3c2)cc1	-5.1%	-46.2%	-9.7%	-11.8%	11.8%	-18.1%
O=C(N/N=C\c1ccccc1)Nc1cccc2ccccc12	-27.4%	16.4%	20.3%	-25.9%	27.9%	-9.75%
O=c1oc2ccccc2cc1S(=O)(=O)c1ccc(Cl)cc1	-0.9%	0.85%	3.7%	-58%	-9.75%	-20.4%
OCC1OC(n2cc[nH]c2=S)C(O)C1O (stereo unspecified)	8.5%	7.6%	-2.6%	4.45%	10.2%	-12.7%
OC(C/C(=N\Nc1ccccc1)c1ccc(Br)cc1)(C(F)(F)F)C(F)(F)F	67.2%	97% (active)	88.8% (active)	85.7% (active)	44.9%	96.5% (active)
CC#CCN(C(C)C)C(C)C	15.4%	8.3%	-11.4%	-34.5%	-21.5%	-27.1%
O=C1OCC/C1=C\c1cccc([N+](=O)[O-])c1	10.4%	14.4%	11.2%	-42.7%	22.5%	26.9%
Cc1ccc(NC(=O)CSc2nnc(Cc3ccccc3)o2)cc1	-15.4%	-4.35%	-18.5%	-20.1%	-3.65%	-25.6%
COc1ccc(-c2cc(=O)c3ccc(O)cc3o2)c(OC)c1OC	-4.7%	-10.4%	-8.35%	6.65%	-2.65%	-1.75%
COCCCNC(=O)CC(=O)NCCCOC	13.4%	-2.3%	24.8%	6.55%	5%	29.4%
CCC1(CC)SCC(C)(O)NC1=O (stereo unspecified)	1.95%	-12.5%	-7.15%	-35.4%	-10.6%	-4.75%
O=C(/C=C/c1ccccc1)CC(=O)c1ccccc1.O=C(/C=C/c1ccccc1)CC(=O)c1ccccc1.[Cu]	-17.1%	-10.7%	-15.7%	-35.8%	-2.45%	-15.9%
ClCCCCCOCCCCCCl	8.15%	1.25%	-1.5%	-11.7%	-4.75%	-1.05%
COc1ccc(C2(C)C=C(C)C=C(C)C2=O)cc1 (stereo unspecified)	-5.1%	2.9%	-12.2%	-15.9%	-9.65%	7.75%
